Test results from PubChem BioAssay (NCATS).
Records with an inconclusive call do not appear. Entries that show only a call come without a potency. Calls of active or inactive are those of the source. Calls follow the shape of the dose curve; as a rule, active = well fitted inhibition curve with a large enough effect; inconclusive = small, poorly fitted or top-dose-only effect; inactive = no such curve, though single readings can be large or run the other way.

Test system: Zika virus NS2B-NS3 protease (linked construct)
Assay: Primary screen NINDS Rhodamine qHTS for Zika virus inhibitors (AID 1347160); also: nearly all actives have a fitted effect of over 55% in size
Conditions: purified NS2B-NS3 protease, Rhodamine110 substrate fluorescence; series mostly up to 57.1 µM
Outline: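 Percent inhibition, normalized to uninhibited and enzyme-free controls, is fitted to a 4-parameter Hill equation. Fluorescence change comes from a 15-min cleavage of 1.5 microM bis-peptide Rhodamine110 substrate by 25 nM linked NS2B-NS3 at room temperature.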
Potency is read from the fitted curve at half-maximal effect.

For `O=S(=O)(NC1CCNCC1)c1cc(S(=O)(=O)c2ccccc2)ccc1C(F)(F)F`, which Potency is on record?
Its Potency is “inactive”.

For `Clc1ccc(CN[C@H]2CCN(c3ncc(Br)cn3)C2)c(Cl)c1`, which Potency is on record?
Its Potency is “inactive”.

How did the Potency turn out when `C[C@H]1[C@H](C)CC[C@]2(C(=O)O)CC[C@]3(C(=O)O)C(=CCC4[C@@]5(C)CC[C@H](O[C@@H]6O[C@H](C)[C@@H](O)[C@H](O)[C@H]6O)C(C)(C)C5CC[C@]43C)[C@H]12` (some centres not stated) was run?
The Potency was “inactive”.

For `Cc1cc(C)c(S(=O)(=O)N(Cc2ccc(-c3cccc(S(C)(=O)=O)c3)cc2)Cc2ccc(C(F)(F)F)o2)c(C)c1`, which Potency is on record?
The Potency was “inactive”.

Which Potency does the source give for `O=C1[C@H](O[C@@H]2O[C@H](CO)[C@@H](O)[C@H](O)[C@H]2O)Oc2ccccc2N1O` here?
The Potency was “inactive”.

For `C=C1[C@@H]2CC[C@@]3(C)[C@H](c4ccoc4)OC(=O)C[C@]13O[C@H]1CC(=O)C(C)(C)[C@H](CC(=O)OC)[C@]12C`, which Potency is on record?
Its Potency is “inactive”.

For `CNC(=O)Nc1ccc(OC)c(NC(=O)NC(=O)c2cc(F)c(F)cc2Cl)c1`, which Potency is on record?
Its Potency is “inactive”.

`O=C(NN1CCCCC1)c1nn(-c2ccc(Cl)cc2Cl)c(-c2ccc(C#Cc3ccc(C(F)(F)F)cc3)s2)c1CNS(=O)(=O)N1CCCC1` was tested. Which Potency did it give?
Its Potency is “inactive”.

How did the Potency turn out when `CC1=C(C)C(=O)OC(C(C)(O)C2CCC3C4CC=C5CC(OC6OC(COC7OC(CO)C(O)C(O)C7O)C(O)C(O)C6O)CC(O)C5(C)C4CCC32C)C1` (configuration not stated) was run?
The Potency was “inactive”.

How did the Potency turn out when `C[C@@H]1CC[C@]2(C(=O)O[C@@H]3O[C@H](CO)[C@@H](O)[C@H](O)[C@H]3O)CC[C@]3(C)C(=CCC4[C@@]5(C)C[C@@H](O)[C@H](O)C(C)(C)C5CC[C@]43C)C2[C@]1(C)O` (some centres not stated) was run?
The Potency was “inactive”.

`COC(=O)c1cc(CN2CCN(C(=N)N)CC2)cc(C(=O)N2CCN(C(=O)c3ccc(C(=N)N)cc3)CC2)c1` was tested. Which Potency did it give?
The Potency was “inactive”.

For `Cc1[nH]cnc1C1CCN(c2nc3cccc4c3n2CCC4=O)CC1`, which Potency is on record?
The Potency was “inactive”.

With `CO/N=C(/C(=O)N[C@@H]1C(=O)N2C(C(=O)O)=C(CSC(=O)c3ccco3)CS[C@H]12)c1csc(N)n1` as the compound, how does the Potency read?
Its Potency is 25.1 µM (active).

`CC(=O)N[C@H]1CCN(c2ccc(C3=NOC(CN[S+](=O)([O-])C(C)C)C3)cc2F)C1` (some centres not stated) was tested. Which Potency did it give?
Its Potency is “inactive”.

`COc1cc(C)c(C(=O)O[C@H]2[C@@H](O)[C@H](n3ccc(=O)[nH]c3=O)O[C@@H]2CO)c(OC)c1` was tested. Which Potency did it give?
The Potency was “inactive”.

For `Cc1ccc(C(=O)Nc2ccc(Oc3cc4cnn(C)c4cc3-c3cn[nH]c3)c(F)c2)c(=O)n1-c1ccc(F)cc1`, which Potency is on record?
Its Potency is “inactive”.

With `C=C1[C@H]2[C@H](O[C@@H]3O[C@H](COC(=O)/C=C/c4cc(OC)c(O)c(OC)c4)[C@@H](O)[C@H](O)[C@H]3O)OC=C(C(=O)O)[C@H]2C[C@@H]1O` as the compound, how does the Potency read?
Its Potency is “inactive”.
